Screening results: PubChem, University of Kansas High Throughput Screening Laboratory
Sampled rows, rich in hits. Any-hit rate of the full collection: about 3.6%.
Pf apPOL block: Pf-apPOL DNA polymerase inhibition | Recombinant Pf-apPOL, molecular beacon fluorescence, 1.5 h | inhibition, % at 10 µM | actives 0.25% (n = 210,000) | AID 1794808
mHTT-CaM PPI inh: mHTT-calmodulin interaction abrogation | AlphaScreen His-mHTT/GST-CaM binding, luminescence | inhibition, % at 15 µM | actives 3.6% (n = 190,000) | P42858 | AID 1671202
Target sequence (P42858 whole entry, looked up, change not shown): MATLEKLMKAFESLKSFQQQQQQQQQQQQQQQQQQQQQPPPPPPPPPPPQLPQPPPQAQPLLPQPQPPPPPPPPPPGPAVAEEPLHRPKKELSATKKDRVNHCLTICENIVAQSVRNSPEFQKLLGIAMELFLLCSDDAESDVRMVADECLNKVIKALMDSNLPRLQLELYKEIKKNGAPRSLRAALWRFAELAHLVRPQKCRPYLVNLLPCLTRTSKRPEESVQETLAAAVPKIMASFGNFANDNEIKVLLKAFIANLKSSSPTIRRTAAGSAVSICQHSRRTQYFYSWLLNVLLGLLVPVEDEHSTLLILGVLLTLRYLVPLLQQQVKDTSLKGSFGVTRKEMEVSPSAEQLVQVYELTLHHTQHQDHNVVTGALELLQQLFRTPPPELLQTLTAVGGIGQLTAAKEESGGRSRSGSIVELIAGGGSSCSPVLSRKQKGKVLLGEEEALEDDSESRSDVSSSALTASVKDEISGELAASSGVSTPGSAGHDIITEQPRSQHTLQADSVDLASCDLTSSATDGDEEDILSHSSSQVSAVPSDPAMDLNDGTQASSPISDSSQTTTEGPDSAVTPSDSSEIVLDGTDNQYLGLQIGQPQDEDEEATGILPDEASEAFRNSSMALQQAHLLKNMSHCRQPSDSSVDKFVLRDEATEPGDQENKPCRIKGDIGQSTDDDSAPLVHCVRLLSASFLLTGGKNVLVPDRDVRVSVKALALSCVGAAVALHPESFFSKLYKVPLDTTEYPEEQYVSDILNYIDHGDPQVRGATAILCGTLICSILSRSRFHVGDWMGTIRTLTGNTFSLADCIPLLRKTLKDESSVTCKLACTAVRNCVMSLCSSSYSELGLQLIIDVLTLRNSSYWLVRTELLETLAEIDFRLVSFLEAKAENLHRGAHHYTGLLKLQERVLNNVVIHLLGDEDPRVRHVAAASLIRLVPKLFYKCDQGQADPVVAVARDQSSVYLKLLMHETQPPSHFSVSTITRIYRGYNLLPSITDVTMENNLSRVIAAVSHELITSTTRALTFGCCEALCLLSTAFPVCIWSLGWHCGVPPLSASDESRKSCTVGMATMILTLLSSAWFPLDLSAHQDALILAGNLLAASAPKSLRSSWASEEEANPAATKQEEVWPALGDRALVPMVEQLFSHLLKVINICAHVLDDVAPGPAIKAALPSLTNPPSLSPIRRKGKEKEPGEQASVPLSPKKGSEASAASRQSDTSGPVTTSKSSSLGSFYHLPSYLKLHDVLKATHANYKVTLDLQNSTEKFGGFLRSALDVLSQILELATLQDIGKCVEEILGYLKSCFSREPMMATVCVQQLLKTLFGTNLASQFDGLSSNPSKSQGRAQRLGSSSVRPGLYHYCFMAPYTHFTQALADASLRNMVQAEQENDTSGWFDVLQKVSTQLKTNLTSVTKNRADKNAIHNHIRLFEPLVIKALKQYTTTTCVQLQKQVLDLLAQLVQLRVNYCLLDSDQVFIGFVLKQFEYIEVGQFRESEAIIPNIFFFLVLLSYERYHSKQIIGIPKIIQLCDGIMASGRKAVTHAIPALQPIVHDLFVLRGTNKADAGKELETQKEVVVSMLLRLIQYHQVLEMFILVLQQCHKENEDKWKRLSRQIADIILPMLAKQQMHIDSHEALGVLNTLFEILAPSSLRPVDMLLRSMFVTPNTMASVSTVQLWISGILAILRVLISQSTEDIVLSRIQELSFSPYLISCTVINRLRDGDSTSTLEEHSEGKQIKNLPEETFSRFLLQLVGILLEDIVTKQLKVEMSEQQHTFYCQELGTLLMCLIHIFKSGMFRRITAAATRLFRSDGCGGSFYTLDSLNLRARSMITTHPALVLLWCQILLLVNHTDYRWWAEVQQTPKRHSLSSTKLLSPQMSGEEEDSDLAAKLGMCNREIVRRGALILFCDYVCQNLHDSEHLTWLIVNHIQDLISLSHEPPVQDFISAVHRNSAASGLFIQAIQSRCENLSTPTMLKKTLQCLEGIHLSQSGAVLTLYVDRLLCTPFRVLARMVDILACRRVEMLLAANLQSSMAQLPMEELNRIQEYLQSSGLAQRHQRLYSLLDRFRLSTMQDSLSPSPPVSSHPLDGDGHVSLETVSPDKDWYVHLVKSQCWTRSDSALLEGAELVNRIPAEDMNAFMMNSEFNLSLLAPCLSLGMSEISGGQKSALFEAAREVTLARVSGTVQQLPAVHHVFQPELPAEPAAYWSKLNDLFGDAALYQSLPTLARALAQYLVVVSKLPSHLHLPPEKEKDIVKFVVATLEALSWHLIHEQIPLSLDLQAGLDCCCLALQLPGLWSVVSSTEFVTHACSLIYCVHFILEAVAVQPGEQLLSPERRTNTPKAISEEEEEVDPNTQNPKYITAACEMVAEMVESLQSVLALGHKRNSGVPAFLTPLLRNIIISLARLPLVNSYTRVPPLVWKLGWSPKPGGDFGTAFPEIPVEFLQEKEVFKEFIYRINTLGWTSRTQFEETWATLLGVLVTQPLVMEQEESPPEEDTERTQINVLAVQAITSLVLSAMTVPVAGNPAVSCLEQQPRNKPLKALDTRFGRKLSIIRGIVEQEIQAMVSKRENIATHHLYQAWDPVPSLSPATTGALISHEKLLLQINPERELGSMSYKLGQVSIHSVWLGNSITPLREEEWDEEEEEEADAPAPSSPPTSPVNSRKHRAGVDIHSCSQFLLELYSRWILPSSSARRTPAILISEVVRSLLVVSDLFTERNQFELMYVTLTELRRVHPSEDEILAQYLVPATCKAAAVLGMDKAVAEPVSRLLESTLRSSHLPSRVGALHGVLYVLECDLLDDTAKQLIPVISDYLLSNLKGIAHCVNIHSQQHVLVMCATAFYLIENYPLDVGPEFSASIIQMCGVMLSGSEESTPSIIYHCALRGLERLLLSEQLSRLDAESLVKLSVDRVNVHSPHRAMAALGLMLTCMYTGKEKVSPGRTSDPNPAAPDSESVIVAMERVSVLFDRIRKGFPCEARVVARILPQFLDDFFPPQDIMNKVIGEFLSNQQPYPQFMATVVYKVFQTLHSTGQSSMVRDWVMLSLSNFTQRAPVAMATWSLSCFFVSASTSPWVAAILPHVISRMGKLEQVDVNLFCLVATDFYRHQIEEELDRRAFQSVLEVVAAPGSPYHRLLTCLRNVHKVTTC
Hits are given with their value; - = inactive; . = no result given. Rule as the data show it: active = inhibition above about 50%; inactive = the rest.

SMILES | Pf apPOL block | mHTT-CaM PPI inh
CCn1ccc2sc(C)c(C(=O)N3CCN(c4ccccc4)CC3)c2c1=O | - | 58.6
COc1ccc(CCNC(=O)C2CCN(c3nccc(C)n3)CC2)c(OC)c1 | - | -
CC(=O)Nc1cc(Cl)ccc1Nc1ccccc1 | - | -
COC(=O)c1cccc(NC(=O)C2CCc3nc(N4CCN(C(C)=O)CC4)sc3C2)c1 (centres undefined) | - | -
COc1ccc2c(c1OC)C(=O)OC2Nc1ccccc1C#N (centres undefined) | - | -
N#Cc1ccc(-c2ccco2)[nH]c1=O | - | .
Cn1ccnc1SCC(=O)Nc1ncc(Br)cc1Br | - | -
CCN1CCN(CC(=O)N2N=C(c3ccccc3Cl)CC2c2cccn2C)CC1 (centres undefined) | - | 82
CCOc1ccccc1C=C1Oc2cc(OC(=O)C3CC3)ccc2C1=O | - | -
Cc1ccc(C(N)=NC(=NS(=O)(=O)c2ccccc2)c2ccccc2)cc1 | - | -
COc1ccc(-c2ncccc2CNC(=O)c2cccc(C)c2)cc1 | - | -
CSc1cccc(N2CC(c3nc4ccccc4[nH]3)CC2=O)c1 (centres undefined) | - | -
O=C(CN1C(=O)C(c2ccccc2)=NC12CCCCCC2)Nc1ccc(F)cc1 | - | -
O=c1[nH]c2ccc(N=Cc3cc([N+](=O)[O-])c(Cl)cc3Cl)cc2[nH]1 | - | 94
Clc1ccc(SCc2ccc(-c3nc4ccccc4[nH]3)cc2)cc1 | - | .
O=C(CN1CCC2(CC1)N=C(c1ccccc1)C(=O)N2)Nc1cccc(C(F)(F)F)c1 | - | 96
O=C(CN1C(=O)S/C(=C\c2ccc(Br)cc2)C1=O)Nc1ccc(O)cc1 | - | 52
Cc1cc2[nH]c(C(=O)Nc3ccccc3Cl)c(CN3CCCC3)c2s1 | - | -
COc1ccccc1CNC(=O)C1(C)Cc2ccccc2C(=O)N1c1cccc(F)c1 (centres undefined) | - | -
CCOc1ccc(N=c2scc(-c3ccccc3)n2CCO)cc1 | - | -
Oc1c(C(Nc2ccccn2)c2ccc(F)cc2)ccc2cccnc12 (centres undefined) | - | 98.0
Clc1ccccc1-c1nc(COc2ccc3c(c2)OCO3)no1 | - | -
CC1=NN(c2cc(C)nc(-c3ccccc3O)n2)C(=O)C1 | - | 56
Cc1ccc(NC(=O)C2(c3ccccc3)CCOCC2)cc1 | - | -
COc1ccc(C2=NN(C(=O)CN3CCCCC3)C(c3ccccc3Cl)C2)cc1 (centres undefined) | - | -
SMILES | Pf apPOL block | mHTT-CaM PPI inh
COc1ccc(-c2nnc(NC(=O)CCCS(=O)(=O)Cc3ccccc3)o2)c(OC)c1 | - | -
CC1CCN(C(=O)c2ccc(OCC3CCCN(C(=O)C(C)(C)C)C3)cc2)CC1 (centres undefined) | - | -
COc1ccc(S(=O)(=O)Nc2ccc(C)c(Cl)c2)cc1 | - | -
COc1ccc(C2CC(c3ccc(Cl)cc3Cl)n3ncnc3N2)cc1 (centres undefined) | - | -
O=C(O)c1cc(Br)cc2c1NC(c1ccc(F)cc1)C1CC=CC21 (centres undefined) | - | 95
O=C1NC(=Nc2ccccc2)S/C1=C/c1ccccc1Br | - | -
Cc1[nH]n2c(=O)cc(Cc3ccccc3)nc2c1-c1ccc(Cl)cc1 | - | 62.5
CCCN1c2ccccc2-c2c(ssc2=S)C1(C)C | . | -
O=C(O)CNC(=O)c1ccccc1 | - | -
O=C1NC(c2ccccc2[N+](=O)[O-])Nc2sc3c(c21)CCCC3 (centres undefined) | - | 58.0
COc1ccc(C2C(C#N)=C(N)Oc3c2c(=O)[nH]c2ccccc32)cc1 (centres undefined) | - | -
Cc1cccc(CN2C(=O)CCc3c(C)nc(C)nc32)c1 | 51.1 | -
COc1ccc(C(=O)N2CCC(c3noc(-c4ccccc4C)n3)CC2)cc1 | - | -
COc1ccc(N2CCN(c3cc(N4CCN(C)CC4)ccc3[N+](=O)[O-])CC2)cc1 | - | 54.4
C(=Cc1ccccc1)CN1CCN(c2c3c(nc4ncnn24)CCCC3)CC1 | - | 73
O=C(CSC1CCCC1)N1CCN(C(=O)C2CC2c2ccccc2)CC1 (centres undefined) | - | -
Cc1ccc(C2C3=C(Nc4ncnn42)c2ccccc2OC3c2cccc(F)c2)cc1 (centres undefined) | - | 53
CC(=O)Nc1nc(N)n(-c2ccccc2)n1 | - | -
COc1ccc(C2CC(c3ccc(F)cc3)=NN2C(=O)CN2CCC(C)CC2)cc1 (centres undefined) | - | -
O=C(O)C1CC(=O)N(Cc2ccc(Cl)cc2)C(=Nc2ccc(Cl)cc2)S1 (centres undefined) | - | -
Cc1cccc(C(=O)N2N=C(c3ccc(Cl)cc3)CC2(O)C(F)(F)F)c1 (centres undefined) | - | 89
COc1ccc(C(=O)CSc2nnc3n(N)cnn23)cc1 | - | -
CCCCCC(=O)N1C[C@@H](O)[C@H](n2cc(C3CC3)nn2)C[C@@H]1c1ccc(OC)cc1 | - | -
COc1ccc(C=C2Oc3c(ccc4c3CN(c3ccc5c(c3)OCO5)CO4)C2=O)cc1OC | - | 59
Nc1cccc(Oc2c(F)c(F)c(Oc3cccc(N)c3)c(F)c2F)c1 | - | -
SMILES | Pf apPOL block | mHTT-CaM PPI inh
O=C(c1ccc(Cl)cc1)N1CCc2nc[nH]c2C1 | - | -
Cc1ccc(-c2c([C@H]3[C@@H]4C=CCC[C@@]4(C)C(=O)N3Cc3ccccc3)ccc3ccccc23)cc1 | - | -
Cn1c2ccc([N+](=O)[O-])cc2c2nc3ccccc3nc21 | - | -
O=C(NC(Nc1ccc(Cl)cc1)C(Cl)(Cl)Cl)c1ccco1 (centres undefined) | - | -
OC(CI)C12CC3CC(CC(C3)C1)C2 (centres undefined) | - | -
N#CC1=C(N)Oc2n[nH]c(-c3ccccn3)c2C1c1cccnc1 (centres undefined) | - | -
CC(C)C[C@@H](CSc1ccccc1)N1CCN(CCc2ccccc2)CCC1=O | - | 88
COc1ccccc1C(=O)N1CCCC(c2ccnc(-c3cccc(F)c3)n2)C1 (centres undefined) | - | 51.0
COc1cccc(C(=O)Nc2nnc3ccccn23)c1 | - | 70.7
O=C(c1ccc(-c2ccsc2)nc1)N1CCN(C2CCCCC2)CC1 | - | -
N#Cc1c(-c2ccc([N+](=O)[O-])cc2)[nH]c(=S)[nH]c1=O | - | -
O=C(c1ccccn1)N1CCCCC1c1nncn1CC1CC1 (centres undefined) | - | -
Cc1nc2ccccn2c1C(=O)Nc1ccc2c(c1)N(C(=O)c1ccco1)CC2 | - | -
COc1ccc(NC(=O)CSC2=NC(=O)CC(C)=N2)cc1 | 76.0 | -
CC1CCCC(NC(=O)C2CCN(c3nc4ccccc4o3)CC2)C1C (centres undefined) | - | -
Cc1cc(C)n2cc(CSc3nc4ccccc4o3)nc2n1 | - | -
CC(C(=O)N1CCN(c2ccccc2)CC1)N(c1ccccc1)S(C)(=O)=O (centres undefined) | - | -
O=C1OCCN1C(=O)[C@H]1[C@H](c2ccc(F)cc2)C(c2cccc(Cl)c2)=NN1c1ccc(Br)cc1 | - | 93.6
COc1ccc(OC)c(C=C2Oc3c(ccc4c3CN(Cc3ccco3)CO4)C2=O)c1 | - | -
COc1ccc(N=Cc2ccc(Br)c([N+](=O)[O-])c2)cc1OC | - | 54
CC(CCc1ccc(O)cc1)Nc1ccc2[nH]ncc2c1 (centres undefined) | - | -
